Assay results: PubChem BioAssay (NCATS)
Records with an inconclusive call do not appear. Activity calls are given as the source filed them. Calls follow the shape of the dose curve; as a rule, active = well fitted curve in the direction sought with a large enough effect; inconclusive = small, poorly fitted or top-dose-only effect, or another doubt; inactive = no such curve, though single readings can be large; an effect the other way counts as inactive or inconclusive.

Legend:
[1] = target: Glutathione peroxidase 1 (Homo sapiens) (UniProt P07203); assay: Primary qHTS Assay for Inhibitors of Recombinant Selenoprotein Glutathione Peroxidase 1 (GPX1) (AID 1845191); also: nearly all actives have a fitted effect of over 65% in size; as to activity, negative = inhibition: % is scaled to controls: 0 for no effect and ±100 for the full control effect
In short: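 GR-coupled readout: NADPH consumption tracked by fluorescence, ex 340/em 450 nm, at t=0 and after 15 min at RT. Final mix 10 nM GPX1, 1 mM GSH, 0.5 mM CHP, 0.5 mM NADPH, 100 nM GR, 0.01% BSA, following 30 min enzyme–compound preincubation.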

[2] = target: Phospholipid hydroperoxide glutathione peroxidase GPX4 (Homo sapiens) (UniProt P36969); assay: Primary qHTS Assay for Inhibitors of Recombinant Selenoprotein Glutathione Peroxidase 4 (GPX4) (AID 1845192); also: nearly all actives have a fitted effect of over 65% in size
In short: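 Steps: GPX4 plus compound, 30 min RT; add GR/GSH/NADPH master mix; start with cumene hydroperoxide; read 340/450 nm fluorescence at 0 and 15 min. Finals were 200 nM GPX4, 1 mM GSH, 0.5 mM CHP, 0.5 mM NADPH, 100 nM GR.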

[3] = target: Luciferin 4-monooxygenase (Photinus pyralis) (UniProt P08659); assay: Primary firefly luciferase (FLuc) qHTS assay for identification of artifact compounds. (AID 1845220); also: nearly all actives have a fitted effect of over 60% in size
In short: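 Enzymatic FLuc inhibition assay: compounds pre-exposed to luciferin/ATP (10 uM each) for 15 min, then purified P. pyralis enzyme at 10 nM added. Read-out: luminescence at 5 min.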

[4] = tested on: Nanoluciferase (engineered Oplophorus gracilirostris luciferase); assay: Primary Nanoluciferase (NLuc) qHTS assay for identification of artifact compounds. (AID 1845222);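 also: NLuc secreted into diluted conditioned medium of S16 cells; series mostly up to about 54 µM; 0% = DMSO and -100% = no enzyme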
In short: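 S16 cell supernatant NLuc, 1:55; cpds qHTS; 15 min RT dark; Nano-Glo substrate 1:100, 5 min; luminescence; Hill fit of % inhibition.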

[5] = Primary redox qHTS assay for identification of artifact compounds. (AID 1845223);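 also: 0% = DMSO and 100% = reference compound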
In short: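 Redox-cycling detection via DTT (250 uM final) oxidation coupled to Amplex Red (25 uM)/HRP (250 mU/mL) in HBSS. 15 min preincubation plus 30 min after DTT, room temperature. Ex/Em 525/598 nm; 4-parameter Hill fit against DMSO and 10 uM DA3003.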

[6] = Primary fluorescence-based thiol-reactive (MSTI) qHTS assay for identification of artifact compounds. (AID 1845221);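 also: series mostly up to about 54 µM; thiol-reactive compounds lower the probe fluorescence signal; nearly all actives have a fitted effect of over 65% in size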
In short: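 Probe: MSTI 4 uM, PBS pH 7.4, 2% DMSO. Incubation 1 h, RT, light-protected. Readout fluorescence 525/598 nm.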

Sequence of Glutathione peroxidase 1 (Homo sapiens) (P07203 whole entry, looked up): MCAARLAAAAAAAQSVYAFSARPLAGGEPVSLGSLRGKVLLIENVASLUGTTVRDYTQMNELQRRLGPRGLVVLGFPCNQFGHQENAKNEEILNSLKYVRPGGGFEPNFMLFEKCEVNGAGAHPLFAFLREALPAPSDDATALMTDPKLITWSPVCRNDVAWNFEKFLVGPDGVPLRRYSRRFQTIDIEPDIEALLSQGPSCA
Sequence of Phospholipid hydroperoxide glutathione peroxidase GPX4 (Homo sapiens) (P36969 whole entry, looked up): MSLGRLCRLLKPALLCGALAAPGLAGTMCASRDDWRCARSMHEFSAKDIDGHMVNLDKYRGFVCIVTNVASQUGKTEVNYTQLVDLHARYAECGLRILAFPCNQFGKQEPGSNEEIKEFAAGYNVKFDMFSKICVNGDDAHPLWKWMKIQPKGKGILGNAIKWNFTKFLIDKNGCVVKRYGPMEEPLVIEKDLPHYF

O=S(=O)(Nc1ccccn1)c1ccc(N=Cc2c(O)[nH]c3ccc4ncsc4c23)cc1
inactive: outcome [1] inactive [at 9.52 µM] | outcome [2] inactive [at 9.73 µM] | outcome [3] inactive [at 11.6 µM] | activity, negative = inhibition [4] -7.47% [at 11.6 µM] | redox activity (% of DA3003) [5] -4.81% [at 11.5 µM]

C=C(CO)C12OC1C1(C)C(=CC2=O)C(O)C(O)CC1C (configuration not stated)
inactive: Potency [1] | Potency [2] | Potency [3] | Potency [4] | Potency [5]

CC1(C)CCCC2(C)C1CC=C1C(=O)OC(O)C12O (configuration not stated)
inactive: Potency [1] | Potency [2] | Potency [3] | Potency [4] | Potency [5]

Cn1c(=O)cc(N2CCCC(N)C2)n(Cc2cc(F)ccc2C#N)c1=O (configuration not stated)
inactive: Potency [1] | Potency [2] | Potency [3] | Potency [4] | Potency [5]

CC/C=C\CCO[C@@H]1O[C@H](CO[C@@H]2OC[C@H](O)[C@H](O)[C@H]2O)[C@@H](O)[C@H](O)[C@H]1O
inactive: Potency [1] | Potency [2] | Potency [3] | Potency [4] | Potency [5]

OC[C@H]1O[C@@H](Oc2cc(O)c3c(c2)O[C@@H](c2ccc(O)cc2)[C@H](O)C3)[C@H](O)[C@@H](O)[C@@H]1O
inactive: Potency [1] | Potency [2] | Potency [3] | Potency [4] | Potency [5]

COC1=CC(=O)CC(C)C12Oc1cc(OC)cc(O)c1C2=O (configuration not stated)
inactive: Potency [1] | Potency [2] | Potency [3] | Potency [4] | Potency [5]

CC(C)CC(=O)OC1OC=C(CO[C@@H]2O[C@H](CO)[C@@H](O)[C@H](O)[C@H]2O)C2CC(O)C(O)(CO)C12 (some centres not stated)
inactive: Potency [1] | Potency [2] | Potency [3] | Potency [4] | Potency [5]

CC[C@H]1OC(=O)[C@H](C)[C@@H](O[C@H]2C[C@@](C)(OC)[C@@H](O)[C@H](C)O2)[C@H](C)[C@@H](O[C@@H]2O[C@H](C)C[C@H](N(C)C)[C@H]2O)[C@](C)(O)C[C@@H](C)C(=O)[C@H](C)[C@H]2OC(=O)O[C@@]21C
inactive: Potency [1] | Potency [2] | Potency [3] | Potency [4] | Potency [5]

OC[C@H]1O[C@@H](OCCc2ccc(O)cc2)[C@H](O[C@@H]2OC[C@](O)(CO)[C@H]2O)[C@@H](O)[C@@H]1O
inactive: Potency [1] | Potency [2] | Potency [3] | Potency [4] | Potency [5]

CC(C)[C@@](C)(O)[C@@H]1CN(c2nc(-c3[nH]nc4ncccc34)c(F)cc2Cl)CCN1
inactive: Potency [1] | Potency [2] | Potency [3] | Potency [4] | Potency [5]

Cc1cc(NC(=O)Nc2ccc(F)c(F)c2)n(-c2ccccc2)n1
inactive: Potency [1] | Potency [2] | Potency [3] | Potency [4] | Potency [5]

CC1=CC(=O)CC2C1(O)CCC(C)C21CC(c2ccoc2)OC1=O (configuration not stated)
inactive: Potency [1] | Potency [2] | Potency [3] | Potency [4] | Potency [5]

COC(=O)C1=CO[C@@H](O[C@@H]2O[C@H](CO)[C@@H](O)[C@H](O)[C@H]2O)[C@@H]2C(CO)=CC[C@]12O
inactive: Potency [1] | Potency [2] | Potency [3] | Potency [4] | Potency [5]

COc1c2c(c(C)c3c1C(=O)OC3)OC1(C)CC(O)C(C(C)(C)O)C(C)(CCC(=O)O)C1C2 (configuration not stated)
inactive: Potency [1] | Potency [2] | Potency [3] | Potency [4] | Potency [5]

N#Cc1ccc(C(=O)N2CCC3(CC2)N=C(N)c2c(F)ccc(F)c2N3)cn1
inactive: Potency [1] | Potency [2] | Potency [3] | Potency [4] | Potency [5]

C=CC1(C)C=C2C(=O)OC(=O)C3=C(CCCC3(C)C)C2(O)CC1 (configuration not stated)
inactive: Potency [1] | Potency [2] | Potency [3] | Potency [4] | Potency [5]

CC1=CC(=O)[C@H]2C(C)(C)CCC[C@]2(C)[C@@]1(O)CO
inactive: Potency [1] | Potency [2] | Potency [6] | Potency [4]

c1ccc(N2CCN(CCc3nn[nH]n3)CC2)cc1
inactive: Potency [1] | Potency [2] | Potency [3] | Potency [4] | Potency [5]

CC(C)c1nc(-c2ccc(NC(=O)Nc3cccc(C(F)(F)F)c3)c3ccccc23)c2c(N)nccn12
inactive: Potency [1] | Potency [2] | Potency [3] | Potency [4] | Potency [5]

COc1cc2c(cc1OC)[C@@H]1[C@H](O)[C@@H](OC)C=C3CCN(C2)[C@H]31
inactive: Potency [1] | Potency [2] | Potency [3] | Potency [5]

COc1cc(C(=O)O)ccc1OC1OC(CO)C(O)C(O)C1O (configuration not stated)
inactive: Potency [1] | Potency [2] | Potency [3] | Potency [4] | Potency [5]

Cc1cc(O)cc(O[C@@H]2O[C@H](CO)[C@@H](O)[C@H](O)[C@H]2O)c1
inactive: Potency [1] | Potency [2] | Potency [3] | Potency [5]

CC1(C)CC2C=C(C(=O)O)C3COC(=O)C(O)(CO)C23C1 (configuration not stated)
inactive: Potency [1] | Potency [2] | Potency [3] | Potency [4] | Potency [5]

Cc1onc(C(=O)N2CCN(C(c3ccc(Cl)cc3)c3ccc(Cl)cc3)CC2)c1[N+](=O)[O-]
inactive: Potency [1] | Potency [2] | Potency [3] | Potency [4] | Potency [5]

COc1cc2ncnc(Nc3ccc(O)cc3)c2cc1OC
inactive: Potency [1] | Potency [2] | Potency [3] | Potency [4] | Potency [5]

C=CCC1=C[C@]2(OC)[C@H](C)[C@@H](c3ccc(O)c(OC)c3)O[C@]2(OC)CC1=O
inactive: Potency [1] | Potency [2] | Potency [3] | Potency [4] | Potency [5]
